Data reported in PubChem BioAssay (NCI).
Compounds without any hit were thinned out: in the full panel of roughly 83,000, 20% have a hit.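 Negative percent growth values reflect cell death: -40 means 40% of the cells present at the start died, and -100 means all died.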 Unmarked numbers belong to inactive results. Calls of active or inactive are those of the source. How the source made its calls: active means growth percent below 10; inactive means the rest.

test system: A549/ATCC NSCLC; experiment: NCI-60 one-dose screen, 48 h (100 = growth as untreated, 0 = no growth, -100 = all killed); conditions: 10 µM unless noted

Row | SMILES | growth
1 | N#Cc1c(N)[nH]c(S)c1C#N | 90.9%
2 | NC(=Nc1ccccc1)SCCCCSC(N)=Nc1ccccc1 | 85.1%
3 | CN(C)c1cccc2c(S(=O)(=O)N[C@H]3CC[C@H]4[C@@H]5CCc6cc(O)ccc6[C@H]5CC[C@]34C)cccc12 | 18.5%
4 | CCCCCCCCCCCCCCCCCc1nccn1CCO | 64.7%
5 | COC(=O)CCC1=C(C)/C(=C/c2[nH]c(-c3ccc[nH]3)cc2OC)N=C1C | 13%
6 | NC(=O)N/N=C/c1ccc(Br)o1 | 106%
7 | COc1ccc(OC)c2c1[nH]c(=O)c1c3ccccc3cn21 | -73.2% (active)
8 | O=C1C(=O)c2ccc(Br)cc2-c2cc(Br)ccc21 | 89.7%
9 | O=c1c(O)cccn1CCCNCCCN(CCCn1cccc(O)c1=O)CCCn1cccc(O)c1=O | 105%
10 | CN(CCOc1ccc(CC2SC(=O)NC2=O)cc1)c1ccccn1 (configuration not stated) | 99.2%
11 | COc1cccc2c1C(=O)c1c(O)c3c(c(O)c1C2=O)C[C@@](O)(/C(C)=N/NC(=O)c1cccc([N+](=O)[O-])c1)C[C@@H]3OC1CC(N)C(O)C(C)O1 (some centres not stated) | -53.4% (active)
12 | Cc1nnc(Nc2ccc(NC(=O)Nc3ccc(Cl)cc3)cc2)c2ccccc12 | 26.4%
13 | O=C(Nc1ccc(Cl)cc1)Nc1ccc(Nc2nncc3ccccc23)cc1 | 20.1%
14 | OCc1nnn(-c2ccccc2)c1CO | 110%
15 | COc1ccc2c(c1)C(=O)c1c-2c(=O)n(CCCCCCC(=O)NO)c2ccccc12 | -10.4% (active)
16 | O=[N+]([O-])c1ccc(N/N=C\c2ccccc2[N+](=O)[O-])nc1 | 92.2%
17 | CN1COc2ccc3ccccc3c2C1 | 97.4%
18 | O=C(Nc1cccc2ccccc12)c1cc2c(cc1Br)OCO2 | 113%
19 | Cc1cc(NC(=O)Nc2cc(Cl)ccc2C)no1 | 108%

Row | SMILES | growth
20 | O=C1C[C@@H]2/C(=C(O)\C=C\c3ccccc3)C(=O)C=C[C@@H]2O1 | 36.7%
21 | O=C1/C(=C/c2ccc([N+](=O)[O-])o2)Oc2ccc(Cl)cc21 | 92.4%
22 | c1ccc(N2CCN(c3nncc4ccccc34)CC2)nc1 | 100%
23 | O=C(Nc1ccc(Oc2ccc(NC(=O)Nc3ccc([N+](=O)[O-])cc3)cc2)cc1)Nc1ccc([N+](=O)[O-])cc1 | 7.01% (active)
24 | Cc1cc(C)n(C(=O)c2nn(-c3ccc(Cl)cc3)cc2O)n1 | 11.6%
25 | NC(=O)c1ncn([C@@H]2O[C@H](CO)[C@@H](O)[C@H]2O)n1 | 91.2%
26 | CCCCN(CCCC)CCCOC(=O)c1ccc(N)cc1 | 70.9%
27 | COc1ccc2c(c1)C(=O)/C(=C/c1ccc([N+](=O)[O-])s1)O2 | 8.34% (active)
28 | CCCCCCCCCCCCCCCCCC1=NC(C)(C)CN1CCO | -28.9% (active)
29 | COc1cc([C@@H]2c3cc4c(cc3C(O[C@@H]3O[C@@H]5CO[C@@H](c6cccs6)OC5[C@H](O)[C@H]3O)C3COC(=O)[C@@H]32)OCO4)cc(OC)c1O (some centres not stated) | -48.3% (active)
30 | CC12CCC3C(CCC4CC(=O)/C(=C\O)CC43C)C1CCC(=O)O2 (configuration not stated) | 106%
31 | O=C(Nc1ccc(Cl)cc1Cl)Nc1ccc(-c2cccnc2)cc1N1CCC(CO)CC1 | 27.2%
32 | CCN(CC)CCCCNc1c2ccccc2[n+](C)c2c1[nH]c1ccccc12 | 2.8% (active)
33 | Cc1ccc(NC(=O)Nc2ccc(-c3cccnc3)cc2N2CCC(CO)CC2)cc1 | 7.01% (active)
34 | COc1cc(C2CC(c3ccc(C)cc3)=NN2C(C)=O)ccc1Oc1ccnc2cc(Cl)ccc12 (configuration not stated) | 68.7%
35 | C[n+]1c2ccccc2c(NC2CCNCC2)c2[nH]c3ccccc3c21 | 1.98% (active)
36 | Clc1ccc([C@@H]2C[C@@H]3Cc4cc(Br)c5ccccc5c4N2O3)c(Cl)c1 | 70.8%
37 | C=C(C)[C@@H]1C[C@H](O)Cc2cc(Cl)cc(Cl)c2N1 | 94.2%
